The whole screen tested about 5,500 compounds, of which about 2,000 (36%) were called active. Roughly 18% stayed inconclusive and do not appear here. No stated cut-off is given here; in the data, active means normalized growth mostly below about 0.91 (no sharp cut-off); inconclusive means no clear call, values can overlap the other calls; inactive means mostly above about 0.92. The list shows a part of the results.
Experiment: chemical genetic growth profiling, strain panel (AID 1159580);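 further: tested at 20 µM; growth read once vehicle control cultures reached saturation at 30 °C; 1 = growth at the plate median or of vehicle wells; lower values mean less growth of the strain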
Settings: growth OD
[1] = S. cerevisiae deletion strains, locus YDR150W, strain NUM1, active compounds read low
[2] = S. cerevisiae deletion strains, locus YGR078C, strain PAC10, active compounds read low
[3] = S. cerevisiae deletion strains, locus YGR229C, strain SMI1, active compounds read low
[4] = S. cerevisiae deletion strains, locus YMR263W, strain SAP30, active compounds read low
[5] = S. cerevisiae deletion strains, locus YMR307W, strain GAS1, active compounds read low
[6] = S. cerevisiae deletion strains, locus YNL128W, strain TEP1, active compounds read low
[7] = S. cerevisiae deletion strains, locus YNL153C, strain GIM3, active compounds read low
[8] = S. cerevisiae deletion strains, locus YPL055C, strain LGE1, active compounds read low
[9] = S. cerevisiae deletion strains, locus YAL013W, strain DEP1, active compounds read low
[10] = S. cerevisiae deletion strains, locus YBR229C, strain ROT2, active compounds read low
[11] = S. cerevisiae deletion strains, locus YCL061C, strain MRC1, active compounds read low
[12] = S. cerevisiae deletion strains, locus YDL101C, strain DUN1, active compounds read low
[13] = S. cerevisiae deletion strains, locus YDL134C, strain PPH21, active compounds read low
[14] = S. cerevisiae deletion strains, locus YEL061C, strain CIN8, active compounds read low
[15] = S. cerevisiae deletion strains, locus YHR030C, strain SLT2, active compounds read low
[16] = S. cerevisiae deletion strains, locus YHR087W, strain rtc3, active compounds read low
[17] = S. cerevisiae deletion strains, locus YJR043C, strain POL32, active compounds read low
[18] = S. cerevisiae deletion strains, locus YJR075W, strain HOC1, active compounds read low
[19] = S. cerevisiae deletion strains, locus YLR039C, strain RIC1, active compounds read low
[20] = S. cerevisiae deletion strains, locus YLR058C, strain SHM2 (second series), active compounds read low
[21] = S. cerevisiae deletion strains, locus YLR085C, strain ARP6, active compounds read low
[22] = S. cerevisiae deletion strains, locus YLR262C, strain YPT6, active compounds read low
[23] = S. cerevisiae deletion strains, locus YML094W, strain GIM5, active compounds read low
[24] = S. cerevisiae deletion strains, locus YMR219W, strain ESC1, active compounds read low
[25] = S. cerevisiae deletion strains, locus YNL298W, strain CLA4 (second series), active compounds read low
[26] = S. cerevisiae deletion strains, locus YNL322C, strain KRE1, active compounds read low
[27] = S. cerevisiae deletion strains, locus YNR030W, strain Alg12, active compounds read low
[28] = S. cerevisiae deletion strains, locus YPL241C, strain CIN2, active compounds read low
[29] = S. cerevisiae deletion strains, locus YPR135W, strain CTF4, active compounds read low

Measured: normalized growth

O=C1C2C=CC=CC2=NC(=S)N1CCN1CCC(=C(c2ccc(F)cc2)c2ccc(F)cc2)CC1 (centres undefined)
active: [2] 0.857 | [3] 0.717 | [5] 0.707 | [7] 0.578 | S. cerevisiae deletion strains, locus YOR083W, strain WHI5 (second series), active compounds read low 0.607
inactive: S. cerevisiae deletion strains, locus YAL040C, strain CLN3, active compounds read low 0.896 | S. cerevisiae deletion strains, locus YCL061C, strain MRC1 (second series), active compounds read low 1.01 | [1] 1 | S. cerevisiae deletion strains, locus YDR363W, strain ESC2, active compounds read low 0.951 | S. cerevisiae deletion strains, locus YER002W, strain NOP16, active compounds read low 1.04 | [4] 0.985 | [6] 1.06 | S. cerevisiae deletion strains, locus YNL197C, strain WHI3, active compounds read low 1.08 | S. cerevisiae deletion strains, locus YNL224C, strain SQS1, active compounds read low 1.02 | [8] 1.03

CCOC(=O)Cc1csc(N=CNO)n1
inactive: [9] 1.01 | [10] 1.02 | [11] 1.01 | [12] 1 | [13] 1.02 | [1] 0.892 | [14] 1.01 | [2] 1.02 | [3] 0.997 | [15] 0.999 | [16] 1.04 | [17] 0.989 | [18] 1.05 | [19] 0.992 | [20] 1.02 | [21] 1.03 | [22] 0.951 | [23] 1.02 | [24] 1.02 | [4] 0.999 | [5] 1.03 | [6] 0.999 | [7] 1.01 | [25] 1.05 | [26] 1.01 | [27] 1.03 | [8] 1.02 | [28] 1.02 | [29] 1.04 | S. cerevisiae strains, strain wild type, active compounds read low 1.03

CCc1nnc(N=CNO)s1
active: [10] 0.846 | [14] 0.843 | [15] 0.573 | [16] 0.79 | S. cerevisiae deletion strains, locus YJL187C, strain SWE1, active compounds read low 0.817 | [18] 0.809 | [23] 0.855 | [24] 0.879 | [25] 0.823 | S. cerevisiae deletion strains, locus YOL006C, strain TOP1, active compounds read low 0.465
inactive: [9] 0.956 | [11] 0.913 | [12] 0.932 | [13] 0.989 | [1] 0.978 | [2] 0.973 | [3] 0.992 | [17] 0.97 | [19] 0.967 | [20] 1 | [21] 0.803 | [22] 0.947 | [4] 0.968 | [7] 0.965 | [26] 1.01 | [27] 0.944 | [8] 0.909 | [28] 0.99 | [29] 0.795

— PubChem BioAssay AID1159580 (chemical genetic matrix, 2015)
